Source: PubChem BioAssay (National Center for Advancing Translational Sciences (NCATS))
Only some compounds are listed: those with a hit (about 2.8% of all), similar ones and a draw of the others.
Pol eta inh-1 = qHTS for Inhibitors of Polymerase Eta | DNA polymerase eta (Homo sapiens), Q9Y253 | recombinant Pol eta, fluorescent DNA replication assay | Potency, µM (highest dose often 114 µM), for the others: at the top dose activity change, negative = inhibition, hits mostly inhibitors | 390,000 compounds, 1.2% hits | AID 588591, 2011; further: potency means the concentration at half of the fitted maximal effect; on the % scale 0 is the no-effect control and ±100 the full control effect
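Fluorescent replication assay: 50 nM final substrate added after a 15 min room-temperature compound preincubation with 10 nM enzyme. Signal taken at 0 min and again at 10 min.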
PI5P4Ka inh = qHTS for Inhibitors of phosphatidylinositol 5-phosphate 4-kinase (PI5P4K); PI5P4Kalpha enzyme, ADP-Glo luminescence, 60 min; active compounds read low; Phosphatidylinositol 5-phosphate 4-kinase type-2 alpha (Homo sapiens), P48426; max response, %; 330,000 compounds, 1.2% hits; active means max response of -50% or lower; inconclusive means between -30% and -50%; inactive means -30% or higher; further: value at the top dose of about 77 µM; on the % scale 0 is the no-effect control and ±100 the full control effect
Target sequence (P48426 whole entry, looked up): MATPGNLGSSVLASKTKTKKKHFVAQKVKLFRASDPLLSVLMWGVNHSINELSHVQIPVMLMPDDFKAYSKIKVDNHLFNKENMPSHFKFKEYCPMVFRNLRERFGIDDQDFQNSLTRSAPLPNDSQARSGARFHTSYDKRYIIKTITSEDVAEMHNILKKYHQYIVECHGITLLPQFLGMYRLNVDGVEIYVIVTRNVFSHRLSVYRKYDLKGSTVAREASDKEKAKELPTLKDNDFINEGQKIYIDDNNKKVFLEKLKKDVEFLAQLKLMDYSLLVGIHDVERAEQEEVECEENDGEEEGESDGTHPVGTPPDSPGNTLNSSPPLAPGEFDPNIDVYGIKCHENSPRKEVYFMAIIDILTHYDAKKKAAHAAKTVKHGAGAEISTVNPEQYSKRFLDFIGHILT
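Human PI5P4Kalpha with substrate in 0.038 M HEPES pH 7.4, 0.28 mM EGTA, 0.1% CHAPS, 5% DMSO; reaction started with 5 microM ATP (final), 60 min at room temperature. ADP formed read by ADP-Glo luminescence.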
WRN helicase inh = qHTS for Inhibitors of WRN Helicase; Bifunctional 3'-5' exonuclease/ATP-dependent helicase WRN (Homo sapiens), Q14191; WRN helicase unwinding, fluorescent forked duplex, kinetic; Potency, µM (titrated, usually from 114 µM), for the others: at the top dose activity change, negative = inhibition, usual class: inhibitors; 360,000 compounds, 0.46% hits; AID 651768, 2012; further: potency means the concentration at half of the fitted maximal effect; on the % scale 0 is the no-effect control and ±100 the full control effect; nearly all actives have a fitted effect of over 55% in size
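Kinetic red-fluorescence monitoring (525/598 nm) tracks WRN helicase activity after 100 nM fluorophore-quencher forked duplex and 2 mM ATP are added to 20 nM enzyme pretreated 15 min at room temperature with compound.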
Pol kappa inh-1 = qHTS for Inhibitors of Polymerase Kappa; purified Pol kappa, fluorescent DNA synthesis assay, 10 min; AID 588579, 2011; DNA polymerase kappa (Homo sapiens), Q9UBT6; Potency, µM (doses to about 107 µM), without a hit: top-dose activity, negative = inhibition, usual class: inhibitors; 400,000 compounds, 0.53% hits; further: potency means the concentration at half of the fitted maximal effect; on the % scale 0 is the no-effect control and ±100 the full control effect
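Readout: fluorescence, taken kinetically at 0 and 10 min. Conditions: 10 nM Pol kappa, 15 min RT compound preincubation, 50 nM substrate final. Controls: enzyme-free buffer wells.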
Pol iota inh = qHTS for Inhibitors of Polymerase Iota; DNA polymerase iota (Homo sapiens), Q9UNA4; Pol iota fluorescent replication assay, 10 min; Potency, µM (series often up to 115 µM), for inactives: at the top dose activity, negative = inhibition, hits mostly inhibitors; 390,000 compounds, 1% hits; AID 588590, 2011; further: potency means the concentration at half of the fitted maximal effect
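Fluorescent replication assay read twice, at 0 min and 10 min after adding 50 nM (final) substrate. Enzyme (10 nM) and compounds were first incubated 15 min at room temperature; enzyme-free buffer wells were negative controls.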
Pol beta inh = qHTS Assay for Inhibitors of DNA Polymerase Beta | P06746 | Pol beta primer extension/strand displacement, fluorescence kinetic | Potency, µM (series often up to 114 µM), inactives show at the top dose activity change, negative = inhibition, actives largely listed as inhibitors | 340,000 compounds, 1.3% hits; further: potency means the concentration at half of the fitted maximal effect; on the % scale 0 is the no-effect control and ±100 the full control effect
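Preincubation: enzyme (10 nM) with compound, 15 min, RT. Reaction: substrate added to 50 nM final. Reads: 0 and 10 min. Analysis: normalized, Hill fit.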
Pol kappa inh-2 = qHTS for Inhibitors of Polymerase Kappa: Confirmatory Assay for Cherry-picked Compounds; 920 compounds, 76% hits; purified Pol-kappa, fluorescent strand-displacement substrate; shares compounds with Pol eta inh-1; Potency, µM, usual class: inhibitors; further: potency means the concentration at half of the fitted maximal effect
Pol eta inh-2 = qHTS for Inhibitors of Polymerase Eta: Confirmatory Assay for Cherry-picked Compounds; shares compounds with Pol eta inh-1; Pol eta primer extension, TAMRA/BHQ fluorescence, 10 min; Potency, µM, most hits filed as inhibitors; 2,600 compounds, 64% hits; further: potency means the concentration at half of the fitted maximal effect
* marks the source's active call; other numbers are inactive results; [ ] = dose if it differs, or a comment. Unless noted, the call rests on the fitted dose curve; in most records, active means well fitted curve in the direction sought with a large enough effect; inconclusive means small, poorly fitted or top-dose-only effect, or another doubt; inactive means no such curve, though single readings can be large; an effect the other way counts as inactive or inconclusive.

`O=C(O)c1cnn(-c2ccccc2)c1-c1ccncc1` gave Pol eta inh-1 22µM*, PI5P4Ka inh -4, WRN helicase inh -1%[11.6 µM], Pol kappa inh-1 inconclusive, Pol iota inh inconclusive, Pol beta inh inconclusive, Pol kappa inh-2 19* and Pol eta inh-2 60*.
COC(=O)c1ccc(C(c2c(C)[nH][nH]c2=O)c2c(C)[nH][nH]c2=O)cc1 was read as Pol eta inh-1 -15%, PI5P4Ka inh -2, WRN helicase inh 3%, Pol kappa inh-1 4%, Pol iota inh -13% and Pol beta inh 31%.
`N#CC1=C(N)Oc2n[nH]c(-c3cccnc3)c2C1c1ccc([N+](=O)[O-])o1` (stereo not given) gave Pol eta inh-1 28µM*, PI5P4Ka inh -59*, WRN helicase inh inconclusive, Pol kappa inh-1 inconclusive, Pol iota inh inconclusive, Pol beta inh -2% and Pol eta inh-2 67*.
O=c1[nH]c2ccc(S(=O)(=O)Nc3ccc(Cl)cc3)cc2o1 was read as Pol eta inh-1 -11%, PI5P4Ka inh -5, WRN helicase inh -5%, Pol kappa inh-1 2%, Pol iota inh -7% and Pol beta inh 20%.
For O=C(c1c[nH]c2ccc(S(=O)(=O)Nc3ccccc3F)cc2c1=O)N1CCCCCC1 the results were Pol eta inh-1 0%, Pol kappa inh-1 -15%, Pol iota inh inconclusive and Pol beta inh 17%.
`C/C(N)=C(/C#N)C(=O)CSc1nnnn1-c1ccccc1` gave Pol eta inh-1 16µM*, PI5P4Ka inh inconclusive, WRN helicase inh -22%, Pol kappa inh-1 -13%, Pol iota inh inconclusive, Pol beta inh 35µM* and Pol eta inh-2 27*.
Cc1cccc(Cn2c(C)c(C)c3cc(C(=O)NCc4ccco4)ccc32)c1 was read as Pol eta inh-1 79µM*, Pol kappa inh-1 -15%, Pol iota inh -10%, Pol beta inh inconclusive and Pol eta inh-2 inconclusive.
For O=C(O)c1cccc(N/N=C/C2=C(Cl)c3cc(Cl)ccc3SC2)c1 the results were Pol eta inh-1 50µM*, PI5P4Ka inh 8, WRN helicase inh -17%, Pol kappa inh-1 -19%, Pol iota inh inconclusive, Pol beta inh inconclusive, Pol kappa inh-2 inconclusive and Pol eta inh-2 inconclusive.
`Cc1ccc(C)c(OCC(=O)Nc2cc(NC(=O)COc3cc(C)ccc3C)cc(C(=O)O)c2)c1` gave Pol eta inh-1 50µM*, PI5P4Ka inh 0, WRN helicase inh inconclusive, Pol kappa inh-1 -13%, Pol iota inh inconclusive, Pol beta inh 0% and Pol eta inh-2 67*.
`O=C(O)c1ccc(C=C(c2nc3ccccc3s2)c2nc3ccccc3s2)cc1` gave Pol eta inh-1 40µM*, PI5P4Ka inh 11, WRN helicase inh -24%, Pol kappa inh-1 -11%, Pol iota inh inconclusive, Pol beta inh 0% and Pol eta inh-2 inconclusive.
For S=c1[nH]nc(-c2cc(-c3ccco3)[nH]n2)n1-c1ccccc1Cl the results were Pol eta inh-1 32µM*, PI5P4Ka inh -57*, WRN helicase inh 50µM*, Pol kappa inh-1 inconclusive, Pol iota inh inconclusive, Pol beta inh inconclusive and Pol eta inh-2 inconclusive.
For O=C(Nc1ccc2nc3n(c(=O)c2c1)CCCCC3)c1c(F)ccc([N+](=O)[O-])c1F the results were Pol eta inh-1 16µM*, PI5P4Ka inh -7, WRN helicase inh -27%[11.6 µM], Pol kappa inh-1 8%, Pol iota inh inconclusive, Pol beta inh 15% and Pol eta inh-2 48*.
C=C(CC[C@@H](C)[C@H]1CCC2[C@]1(C)CC[C@]13C[C@@]14CCC(OC(=O)/C=C/c1ccc(O)c(OC)c1)C(C)(C)[C@@H]4CC[C@@]23C)C(C)C (stereo not given in full) was read as Pol kappa inh-1 -6%[19.4 µM].
COc1cc(OC)c2ccc(=O)oc2c1C(CC(=O)N1CCCC1)c1ccc2c(c1)OCO2 (stereo not given) was read as Pol eta inh-1 inconclusive, PI5P4Ka inh inconclusive, WRN helicase inh -32%, Pol kappa inh-1 50µM*, Pol iota inh 71µM*, Pol beta inh 45µM* and Pol eta inh-2 inconclusive.
Screening Cc1nc2ncnn2c(N2CCN(C(=O)Cc3cccs3)CC2)c1C returned Pol eta inh-1 79µM*, WRN helicase inh inconclusive, Pol kappa inh-1 inconclusive, Pol iota inh inconclusive, Pol beta inh 20µM* and Pol eta inh-2 inconclusive.
For CCOc1cc(C(c2c(C)[nH][nH]c2=O)c2c(C)[nH][nH]c2=O)cc([N+](=O)[O-])c1O the results were Pol eta inh-1 -16%, PI5P4Ka inh -18, WRN helicase inh -2%[11.6 µM], Pol kappa inh-1 -12%, Pol iota inh inconclusive and Pol beta inh 47%.
For CC1=NN(c2ccc(Cl)c(C(=O)O)c2)C(=O)/C1=C\c1ccc(-c2ccc(C(=O)O)cc2)o1 the results were Pol eta inh-1 13µM*, PI5P4Ka inh -17, WRN helicase inh inconclusive, Pol kappa inh-1 inconclusive, Pol iota inh inconclusive, Pol beta inh 16µM*, Pol kappa inh-2 15* and Pol eta inh-2 inconclusive.
`O=c1cc(-c2cccc(O)c2)oc2cc(O)ccc12` gave Pol kappa inh-1 -12%[19.4 µM].
Screening C=CCOCCN1C(=O)C2C3C=CC(C2C1=O)C1C2C(=O)N(CCOCC=C)C(=O)C2C31 (stereo not given) returned Pol eta inh-1 20µM*, PI5P4Ka inh -2, WRN helicase inh inconclusive, Pol kappa inh-1 inconclusive, Pol iota inh 28µM*, Pol beta inh inconclusive and Pol eta inh-2 67*.
Screening CCOC(=O)Nc1ccc(/C=C/c2ccnc3ccccc23)cc1 returned Pol kappa inh-1 -1% and Pol iota inh -12%.
For O=C(Cc1ccc(OCCC2CCCCC2)cc1)NO the results were Pol kappa inh-1 -14% and Pol iota inh 20%.
